Assay results as given in PubChem BioAssay AID720582 (The Scripps Research Institute Molecular Screening Center, 2013).
The whole screen tested about 370,000 compounds, of which about 2,300 (0.62%) were called active.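 How the source made its calls: active means inhibition above a per-campaign cutoff equal to the mean of compounds falling between control-based bounds plus 3 SD (cut at about 20% in these data); inactive means the rest.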 Only a selection was taken, and actives are over-represented in it overall.

Target: Disintegrin and metalloproteinase domain-containing protein 10 (Homo sapiens) (UniProt O14672)
Assay: human ADAM10 inhibitors, primary screen, biochemical, QFRET, HTS (AID 720582);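 further: 0% = DMSO wells while the 100% control is not disclosed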
Conditions: recombinant ADAM10, EDANS/DABCYL FRET peptide cleavage, 3 h; at 7 µM; active compounds read high

Sequence of Disintegrin and metalloproteinase domain-containing protein 10 (Homo sapiens) (O14672 214-748 limits assumed): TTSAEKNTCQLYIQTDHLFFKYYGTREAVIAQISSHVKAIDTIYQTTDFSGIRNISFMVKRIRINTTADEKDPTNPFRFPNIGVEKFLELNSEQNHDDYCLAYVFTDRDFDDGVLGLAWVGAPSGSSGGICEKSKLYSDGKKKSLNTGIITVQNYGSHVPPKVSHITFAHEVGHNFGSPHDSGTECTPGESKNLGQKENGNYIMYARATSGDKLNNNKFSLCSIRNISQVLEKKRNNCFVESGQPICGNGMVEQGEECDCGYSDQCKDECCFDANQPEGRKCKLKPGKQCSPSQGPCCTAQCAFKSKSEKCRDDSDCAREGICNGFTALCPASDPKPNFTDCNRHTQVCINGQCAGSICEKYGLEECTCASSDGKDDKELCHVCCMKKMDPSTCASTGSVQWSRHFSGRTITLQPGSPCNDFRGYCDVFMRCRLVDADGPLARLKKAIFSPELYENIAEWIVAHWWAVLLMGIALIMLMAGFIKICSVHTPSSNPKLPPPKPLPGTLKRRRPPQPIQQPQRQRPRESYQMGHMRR

inhibition, inactive:
O=S1(=O)c2c(cccc2N2CCSCC2)Oc2ccccc2CN1Cc1cn(Cc2ccc(F)cc2)nn1 -1.57%, COc1ccc(-n2c(COc3ccccc3)nnc2SCC(=O)Nc2ccc3c(c2)OCO3)cc1 2.97%, CC1Cc2ccccc2N1C(=O)CSc1nc2ccccc2o1 (stereo not drawn) 3.31%, C[C@H]1CN(c2ccc(Br)cc2)C(=O)[C@@H]1CC(=O)Nc1ccc(Br)cc1 -2.69%, CC(NC(=O)COc1ccccc1)C(=O)NC1=NCCS1 (stereo not drawn) -1.01%, CCCCNC(=O)C[C@H]1C[C@@]2(C(=O)OC)C(=C[C@H](COCc3ccccc3)O[C@@H]2C)N(Cc2ccc(Cl)cc2Cl)C1=O 9.41%, COC(=O)c1cc(S(=O)(=O)N2CCN(C(=O)C3CCCO3)CC2)cn1C (stereo not drawn) -4.05%, Cc1ccc(S(=O)(=O)N(C)CC(=O)NCCc2c[nH]c3ccccc23)cc1 -6.6%, N/C(Cc1ccc([N+](=O)[O-])cc1)=N\OC(=O)C1CCCCC1 -1.46%, Cc1ccc(CC(=O)Nc2ccc(S(=O)(=O)N3CCOCC3)cc2)cc1C 9.05%, CC(C)(C)OC(=O)NCc1cc(F)ccc1/C=C/S(=O)(=O)NCCc1ccccc1 11.5%, Cc1ccccc1CS(=O)(=O)Cc1ccc(C(=O)Nc2ccc(Cl)cc2)o1 -29%, C[C@H]1CCC/C=C/C(=O)c2c(O)cc(O)cc2CC(=O)O1 -6.63%, C=CCN1C(=O)[C@@H](CC(=O)NCC2CCCCC2)[C@]2(C(=O)OC)CCCCC=C12 5.05%, O=C(c1ccccc1)c1ccc(-c2ccccc2C(=O)NC2CCCCN(Cc3ccc(Cl)cc3)C2=O)cc1 (stereo not drawn) 0.76%, CCC(=O)Nc1ccc2c(c1)C(=O)N(C)[C@H]1CC[C@H](CC(=O)NCCOC)O[C@@H]1CO2 2.62%, C[C@H]1[C@H](NC(=O)c2cccc(N(C)C)c2)CC[C@@]23CCCN2C(=O)CCC[C@@H]13 -106%, Cc1ccc(C(=O)C2CCN(CC(=O)NCCC(C)C)CC2)cc1 -6.22%, CC(C)(C)c1ccc(CSc2nnc(-c3cccs3)o2)cc1 -4.29%, O=C(CCCCCN1C(=O)C2C3C=CC(C3)C2C1=O)Nc1ccccc1 (stereo not drawn) 1.21%, CC(=O)Nc1ccc(N2C(=O)C3C4CC(=O)C(c5ccccc54)C3C2=O)cc1 (stereo not drawn) -0.65%, NC(=O)c1ccccc1N(Cc1ccccc1)S(=O)(=O)c1ccccc1 14.4%, CC(C)CSc1nnc(-c2cccnc2)n1Cc1ccccc1 -2.15%, N[C@@H](Cc1ccccc1)C(=O)N1CCC[C@@H]1C(=O)N1CCC2CCN(S(=O)(=O)c3ccccc3)CC21 (stereo partly drawn) -2.11%, COC(=O)C1CN(Cc2cn(Cc3ccc(F)cc3)nn2)CCS(=O)(=O)N1Cc1ccc(Cl)cc1 (stereo not drawn) 2.41%, C=CCN1C(C(=O)OC)CN(Cc2cn(Cc3ccccc3)nn2)CCS1(=O)=O (stereo not drawn) 2.91%, COc1cc(C(=S)NCc2ccccc2)cc(Br)c1O 10.6%, CC1CCN(c2ccc(C(=O)O)cc2NS(=O)(=O)c2ccc(Br)s2)CC1 -0.83%, N#Cc1ccccc1OC[C@@H](O)CN1CCC(C(O)(c2ccccc2)c2ccccc2)CC1 -0.66%, CCOC(=O)[C@]12CCCCC/C=C\1N(Cc1ccc(OC)cc1)C(=O)[C@H]2CC(=O)N1CCOCC1 3.26%, CCC[C@H]1C(=O)CC[C@@]23CCCN2C(=O)CCC[C@@H]13 -1.01%, C#CCN([C@H](C(=O)OC)C(C)CC)S(=O)(=O)c1ccccc1Br (stereo partly drawn) 5.73%, CCOc1ccc(Oc2c(Cl)cnn(-c3ccc(C)cc3)c2=O)cc1 0.21%, COC1=C[C@H](C(=O)NCCNC(C)=O)[C@H](C)[C@@H](c2ccccc2)CC1=O 4.85%, O=C(N1CCOCC1)N1CC[C@H]2[C@H](CCCN2Cc2ccc(F)cc2)C1 -0.66%, COc1ccc(Cn2cc(COC(=O)N(C)Cc3ccccc3)nn2)cc1 1.83%, COc1ccc(-c2cc(-c3nnc(SCc4ccc([N+](=O)[O-])cc4)n3N)[nH]n2)cc1 0.29%, CC(=O)Nc1ccc(C(=O)Nc2cccc(S(=O)(=O)NC3=NCCC3)c2)cc1 -1.25%, Cc1cccc(C(=O)N2CCc3c([nH]c4ccccc34)C2CC(C)C)n1 (stereo not drawn) -15.2%, Cc1ccc(CSc2nnc(SCC(=O)NN=Cc3cc(Br)ccc3F)s2)cc1 -6.1%, O=C(c1c[nH]c2ccccc12)N1CCC(Oc2cccnc2)CC1 1.42%, Cc1ccc(N(CC(=O)Nc2cc(C)cc(C)c2)S(=O)(=O)c2cccc3nonc23)cc1 14.3%, O=C(CCNC(=O)c1ccc([N+](=O)[O-])cc1)Nc1ccccc1N1CCOCC1 1.54%

inhibition, active:
C=CC[C@H](CC(=O)N(CCO)Cc1ccccc1)C(=O)N[C@@H](COC(=O)[C@@H](CC=C)Cc1ccc(F)cc1)Cc1ccccc1 28%, COc1cccc(NC(=O)CN2CCN(c3nc(-c4cccc(OC)c4)cs3)CC2)c1 21.4%, CCCC(=O)n1nc(NCc2ccc(OC)cc2)nc1NCc1ccc(OC)cc1 21.3%, Cn1c(CNc2nc(-c3ccccc3)cs2)nnc1SCC(=O)c1ccccc1 35%, CN(C)S(=O)(=O)c1cccc(NC(=O)COC(=O)C2(c3ccccc3F)CCCC2)c1 27.6%, Cc1ccc(N2C(=O)N3[C@@H]4c5ccccc5OC[C@@H]4[C@@H](c4ccccc4)[C@@]3(C)C2=O)cc1 20.3%, Cc1ccc(S(=O)(=O)N(CC(=O)Nc2cccnc2)c2ccc(Br)cc2)cc1 20.1%, O=C(NCc1ccccc1)c1onc(CSc2nc3ccccc3[nH]2)c1C(=O)NCc1ccccc1 23.5%, CC(C)C(=O)Nc1cccc(NC(=S)NC(=O)C(c2ccccc2)c2ccccc2)c1 21.2%, O=C(CC1SC(=Nc2ccccc2)N(Cc2ccccn2)C1=O)Nc1cccc(Cl)c1 (stereo not drawn) 21.2%
